The whole screen tested about 69,000 compounds, of which about 8,600 (12%) showed an effect of 50% or more. What follows is part of a selection rich in strong results, with near analogues and random picks from the rest.
System: Plasmodium berghei
Assay: Screen against P. berghei liver stage (PbLuc), transformed with Luciferase, at 10uM
Format: functional, HepG2
Conditions: tested at 10 uM

Compound | INHIBITION
Cc1cnn(CC2CCCCN2C(=O)Cn2nc(C)c(Cl)c2C)c1 (stereo unspecified) | 13.8%
Cc1cc(CN2CCC(N(C)Cc3noc(C4CC4)n3)C2)on1 (stereo unspecified) | 19.5%
O=C(c1nc(N2CCCC2)ncc1Cl)N1CCN(Cc2ccsc2)CC1 | 72.1%
O=C(NCc1cccnc1)C1=NOC2(CCN(C(=O)N3CCCC3)C2)C1 (stereo unspecified) | -50.9%
c1cncc(N2CCOC3(CCCN(c4nncs4)C3)C2)c1 (stereo unspecified) | 26.3%
CN(CCc1ccccc1)Cc1cnc(C2(C)CCCCO2)nc1 (stereo unspecified) | 10.871%
COCCN1CCC2(CC1)CN(CCn1cccn1)C(=O)CO2 | 23.3%
COc1ccccc1CNC(=O)CNCCn1cc(C)cn1 | 7.27%
CCOCCN1CCN(c2ncccc2C#N)CC1CC (stereo unspecified) | 4.03%
Cc1ncsc1C(=O)NC1CCN(CCC(N)=O)CC1 | 24%
COCc1cc(CNc2cnn(CC(F)F)c2)ccc1OC | 38.2%
CC(C)c1cc(COCCC(=O)O)no1 | 44.1%
CN(C)C(=O)CN(C)C(=O)c1csc(Br)c1 | -13.2%
CC(C)Oc1ncnc2c1CCN(Cc1ccc(F)cc1)CC2 | 60.3%
OC(COCc1ccccc1)CSc1nnc(C2CC2)n1C1CC1 (stereo unspecified) | 52.8%
CC(=O)N1CCN(C(=O)c2cnn(-c3ccccc3Cl)c2)CC1 | 56.1%
CC(C)N(C)Cc1cnc2n1CCN(C(=O)Cc1cccs1)C2C (stereo unspecified) | -18.5%
Cc1nc(CN(C)C2CCN(Cc3ccc(Cl)s3)C2)no1 (stereo unspecified) | -35.7%
CN1CCS(=O)(=O)[C@@H]2CCN(C(=O)CC(C)(C)C)CC[C@@H]21 | 35.8%
CC(O)CN1CCN(C(=O)c2ccc3c(c2)COC3)CC1 (stereo unspecified) | 60.5%
O=C(NCCc1cccs1)[C@H]1CO[C@H]2CCN(CC3CC3)C[C@H]2C1 | 17.7%
CN(C)CC1CN(Cc2ccc(-n3cccn3)cc2)CCO1 (stereo unspecified) | 15.3%
CN1CCN(Cc2n[nH]c(=O)n2CC2CCCCC2)CC1 | 70.3%
Cc1nc(C)n(C2CCCN(C(=O)Cc3csc(C(C)C)n3)C2)n1 (stereo unspecified) | 26.4%

Compound | INHIBITION
c1ccc(-c2noc(CCNC3CCOC4(CCOCC4)C3)n2)nc1 (stereo unspecified) | -37.8%
Cc1cc(C(=O)N2CCC3(CCN3Cc3ccc(F)cc3)C2)no1 (stereo unspecified) | -6.05%
c1cc2occc2c(N2CCCC(c3nncn3C3CC3)C2)n1 (stereo unspecified) | 57.5%
CC(C)c1n[nH]c(C2CN(C(=O)Cn3ccccc3=O)CCO2)n1 (stereo unspecified) | 62.1%
CN(Cc1ccco1)Cc1cnc2n1CCN(S(C)(=O)=O)CC2 | 31.9%
Cc1cc2[nH]c(=O)c(=O)[nH]c2cc1S(=O)(=O)NC1CCC(C)CC1 (stereo unspecified) | 23%
O=C(c1ccco1)N(CC(F)(F)F)C1CCOCC1 | 61.3%
CC1CCCCN1CCNC(=O)c1ccn(-c2ccc(F)cc2)n1 (stereo unspecified) | 34.1%
O=C(C1CCOCC1)N1CCc2onc(COc3cccnc3)c2C1 | 46.2%
COC(=O)CSCc1nc(-c2ccc(Cl)cc2)no1 | 48.8%
NC(=O)CC1CCN(C(=O)NCc2cccc(-n3cccn3)c2)CC1 | -0.378%
Cc1ccccc1-n1cc(CNC(=O)CC2C(=O)NCCN2C)cn1 (stereo unspecified) | 4.68%
COc1ccccc1N1CCC(CNCc2cccc(OC)c2OC)C1 (stereo unspecified) | 59.4%
O=C(CCc1nc2ccccc2[nH]1)N1CCCC(n2cccn2)C1 (stereo unspecified) | 40.75%
CN(C)C[C@H]1OC[C@@H]2CCN(C(=O)Cc3cccs3)C[C@@H]21 | 13.7%
CSCC(CCO)NC(=O)c1cccc(Cl)c1F (stereo unspecified) | 36.4%
CCS(=O)(=O)N1CCCCC1c1nc(C)no1 (stereo unspecified) | 20.1%
COCCCOc1ccc(C(=O)N(C)CCC(C)C)cn1 | 39.7%
N#Cc1cccnc1NCCNC(=O)N1CCSCC1 | 14.6%
CC(NC(=O)N1CCC(CO)CC1)c1csc2ccccc12 (stereo unspecified) | 55.5%
Cc1occc1C(=O)N1CCc2c(COCC3CC3)cncc2C1 | 27.9%
COc1ccc(CNC(=O)c2ccc(Cl)cc2F)cc1C(=O)O | -8.55%
Cc1nc(CN2CCCC(NCc3ccc(Cl)s3)C2)no1 (stereo unspecified) | 26.5%
Cc1cc(NC(=O)CCN2CCCC2Cn2cncn2)no1 (stereo unspecified) | 56.3%

Compound | INHIBITION
CN1CC(=O)N(c2ccccc2)CC12CCN(Cc1cccnc1)C2 (stereo unspecified) | 8.47%
NC(=O)c1ccc(C(=O)N2CCCCC2Cn2cccn2)s1 (stereo unspecified) | 53.9%
O=C(c1cccc2c1OCO2)N1CCC(N2CCCC2)CC1 | -17.4%
Cc1noc(CC2CCN(C(=O)C(c3ccccc3C)N(C)C)CC2)n1 (stereo unspecified) | -21.1%
Cc1cnc(CC2COCCN(C(=O)c3cncnc3)C2)cn1 (stereo unspecified) | -13.2%
COc1ccc(Br)cc1CN(C)C(C)c1nc(C(C)C)no1 (stereo unspecified) | 3.73%
O[C@@H]1Cc2ccccc2[C@@H]1Nc1ncccc1F | 18%
CC(C)c1nn(C)c(N(C)C)c1CNCc1cccnc1 | -3.48%
O=C(Nc1cccc(F)c1)NC1CCN(Cc2ccncc2)CC1 | 45.4%
COc1ccc(C2CCCCCN2CCCNS(C)(=O)=O)cc1 (stereo unspecified) | 0.914%
O=C(Cc1cccnc1)N1CCCC(c2cc(C(F)(F)F)[nH]n2)C1 (stereo unspecified) | 50.8%
CN1CC(=O)N(c2ccccc2)CC12CCN(Cc1nccs1)C2 (stereo unspecified) | -35.9%
CC(c1cccnc1)N(C)Cc1cc2cc3c(cc2[nH]c1=O)OCO3 (stereo unspecified) | 27.6%
COCCN1CCN(S(C)(=O)=O)Cc2ccc(C)nc21 | 16.9%
OC1CCN(c2ccnc(NCCc3ccccc3Cl)n2)C1 (stereo unspecified) | 93.6%
Cc1ccc(-c2cc(-c3c(C)nn(CCO)c3C)c(C#N)c(N)n2)cc1 | 14.1%
CN1CCC(c2cccc(NCc3ccncc3)n2)CC1 | -2.09%
O=C(CCC1CCCO1)N1CCc2nc(-c3cnccn3)nc(O)c2C1 (stereo unspecified) | -22.6%
Cc1noc(CN2CC=C(c3c[nH]c4ncccc34)CC2)n1 | 74.7%
Cc1cc(C2CCCN2C(=O)c2cc3c(s2)CCC3)no1 (stereo unspecified) | 15.3%
Cc1cc(N2CCN(c3nc4ccccc4cc3CO)CC2)nc(C)n1 | 48.8%
COCCC(=O)N1CCC2(COCc3cnc(N4CCOCC4)nc32)C1 (stereo unspecified) | 34.7%
COc1ccc(OC)c(-n2nnnc2SCC2CCCCO2)c1 (stereo unspecified) | 20.9%

From ChEMBL document CHEMBL4513216, “Probing the Open Global Health Chemical Diversity Library for Multistage-Active Starting Points for Next-Generation Antimalarials” (ACS Infect Dis, 2020)
